# Screening results deposited in PubChem by National Center for Advancing Translational Sciences (NCATS).
# p53 reactivator = qHTS assay for re-activators of p53 using a Luc reporter. 0.063% of 320,000 active. H1299 p53-A138V BP100-luciferase reporter, luminescence, 24 h. Potency, µM (series often up to 92.2 µM), for inactives: top-dose activity change, positive = activation, hits mostly activators; note: % of control where 0% means no effect; nearly all actives have a fitted effect of over 45% in size
#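 p53-null H1299 cells stably carrying temperature-sensitive p53-A138V and a BP100-luciferase reporter were pinned with compounds (4-point, 1:5 series) and held 24 hrs at 37 deg C. Luminescence was read 10 min after detection reagent.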
# NPC1 promoter act = qHTS Assay for NPC1 Promoter Activators; Huh7 NPC1 promoter luciferase reporter, 24 h; Potency, µM (titrated, usually from 9.22 µM), inactives show top-dose activation, hits mostly activators; 2.4% of 320,000 active; AID 485313, 2010; note: % of control where 0% means no effect; nearly all actives have a fitted effect of over 60% in size
#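 Readout is luciferase luminescence, reflecting NPC1 promoter activation in stably transfected Huh7 cells after 24 h compound exposure at 37 °C in reduced-serum medium with 10% FBS.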
# Rab9 promoter act = qHTS Assay for Rab9 Promoter Activators; Huh7 Rab9 promoter-luciferase reporter, luminescence, 24 h; Potency, µM (highest dose often 9.22 µM), for the others: at the highest dose activation, negative = inhibition, hits mostly activators; 2.8% of 320,000 active; note: % of control where 0% means no effect; nearly all actives have a fitted effect of over 60% in size
#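 Luciferase signal after 10 min detection reagent at ambient indicates Rab9 promoter upregulation; stably transfected Huh7 cells were treated 24 h with compound in DMSO at 37 °C, 5% CO2.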
# SMN2 splice enh = qHTS Assay for Enhancers of SMN2 Splice Variant Expression. AID 1458, 2008. 2.8% of 210,000 active. Potency, µM (series often up to 46.1 µM), without a hit: top-dose activity change, positive = activation, most hits filed as activators. HEK293 SMN2-luciferase splicing reporter, luminescence, 30-36 h; note: % of control where 0% means no effect; nearly all actives have a fitted effect of over 55% in size
#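 qHTS luciferase splicing reporter: luminescence rises when SMN2 exon 7 is included in transfected HEK293 cells. Compound exposure lasted 30-36 h at 37C, with 4.5 mM final sodium butyrate as control, followed by a ONE-Glo read.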
# FLuc modulator = qHTS profiling assay for firefly luciferase inhibitor/activator using purifed enzyme and Km concentrations of substrates (counterscreen for miR-21 project) | Luciferin 4-monooxygenase (Photinus pyralis), P08659 | Potency, µM (doses to about 57.5 µM), inactives show at the highest dose activity change, negative = inhibition, most hits filed as inhibitors | purified FLuc, Km substrates, luminescence inhibition | 6.9% of 360,000 active;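 note: plate controls were vehicle for no effect and reference inhibitor for full effect; nearly all actives have a fitted effect of over 55% in size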
# Target sequence (P08659 whole entry, looked up): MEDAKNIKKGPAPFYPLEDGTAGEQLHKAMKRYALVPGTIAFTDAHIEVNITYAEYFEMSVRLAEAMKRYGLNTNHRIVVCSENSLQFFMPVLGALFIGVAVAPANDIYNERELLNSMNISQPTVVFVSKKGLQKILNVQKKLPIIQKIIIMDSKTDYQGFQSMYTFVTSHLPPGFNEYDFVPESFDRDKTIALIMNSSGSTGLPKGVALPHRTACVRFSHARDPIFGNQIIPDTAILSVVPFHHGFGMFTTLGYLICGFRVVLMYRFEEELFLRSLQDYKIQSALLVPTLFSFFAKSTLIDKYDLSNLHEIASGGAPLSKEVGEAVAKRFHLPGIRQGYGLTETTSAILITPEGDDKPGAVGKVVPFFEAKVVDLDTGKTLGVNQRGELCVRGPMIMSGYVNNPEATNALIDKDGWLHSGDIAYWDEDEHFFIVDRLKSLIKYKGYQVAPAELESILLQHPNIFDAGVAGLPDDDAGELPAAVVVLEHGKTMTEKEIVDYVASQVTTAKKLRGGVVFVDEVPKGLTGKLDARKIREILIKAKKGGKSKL
#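 Purified P. pyralis luciferase (10nM final) with 10uM D-luciferin and 10uM ATP (Km levels) in 50mM Tris acetate pH 7.5, 10mM Mg acetate, 0.01% Tween-20, 0.05% BSA; qHTS 6-point titration, ~60 µM downward; luminescence read.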
# ELG1 genotox = qHTS screen for small molecules that induce genotoxicity in human embryonic kidney (HEK293T) cells expressing luciferase-tagged ELG1; HEK293T ELG1-luciferase reporter, luminescence, 16 h; Potency, µM (series often up to 46 µM), for the others: at the highest dose activity change, positive = activation, hits mostly activators; 1.3% of 330,000 active; AID 504466, 2011; note: % of control where 0% means no effect; nearly all actives have a fitted effect of over 60% in size
#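 Step 1: seed 2,000 HEK293T ELG1-luciferase cells per well. Step 2: add compound or DMSO, incubate 16 hr at 37 °C. Step 3: ONE-Glo, 30 min at room temperature, read luminescence.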
# Starred values were filed as active, the others as inactive; ? = inconclusive; nt = no result shown; [ ] = another dose, or the depositor's remark. Rows were chosen to be rich in hits. Some 7.4% of all compounds tested hit in one or more screens of this group. Calls come from the whole dose curve; as a rule, active = well fitted curve in the direction sought with a large enough effect; inconclusive = small, poorly fitted or top-dose-only effect, or another doubt; inactive = no such curve, though single readings can be large; an effect the other way counts as inactive or inconclusive. Potency is the fitted concentration of half-maximal effect.
SMILES,p53 reactivator,NPC1 promoter act,Rab9 promoter act,SMN2 splice enh,FLuc modulator,ELG1 genotox
O=C(Nc1ccc2nc(-c3ccccc3)oc2c1)c1ccco1,19.3%,?,3.16µM*,?,21.3µM*,?
CCOC(=O)C1=C(CS(=O)(=O)c2ccc(F)cc2)NC(=O)NC1c1ccc(O)c(O)c1 (stereo not given),-10.1%,-2.1%,0.6%,nt,?,0.5%
O=C(NCc1ccc(F)cc1)c1ccc2c(c1)nnn2C1CCCC1,nt,nt,nt,nt,1.2%,nt
CCOC(=O)c1cnc2cc(-c3ccc(Cl)cc3)nn2c1N,23.6%,1.12µM*,1.26µM*,?,?,?
COc1ccc(C)cc1NS(=O)(=O)c1ccc2oc(=O)c3ncn(C)c3c2c1,nt,nt,nt,nt,-0.1%,nt
CC(C)(C)C(=O)O/N=C(\N)c1ccc(Br)cc1,4.9%,1.2%,-5.5%,nt,21.3µM*,0.4%
O=C(Nc1ccc(Br)cn1)c1cccc(C(=O)Nc2ccc(Br)cn2)c1,?,2µM*,0.562µM*,nt,3.01µM*,20.6µM*
Cc1cc(=O)[nH]c(N=N/C(=N/Nc2ccccc2C)c2ccccc2)n1,?,-16.4%,-28.8%,-94.1%,-19.9%,4.1%
COc1ccc2c(c1)CCc1c(C(=O)N3CCOCC3)noc1-2,12.7%,3.98µM*,3.16µM*,12.6µM*,10.7µM*,11.6µM*
Nc1cc(N)cc(C(=O)OCC(=O)Nc2cc(S(=O)(=O)N3CCCCC3)ccc2Cl)c1,0.1%,-2.9%,-1.8%,-4.1%,16.9µM*,-5.7%
COC(=O)CCC(=O)c1oc2ccc(OC)cc2c1N,?,2.51µM*,4.47µM*,?,3.38µM*,3.66µM*
NC(=O)c1ccsc1NC(=O)c1cc(=O)c2ccccc2o1,?,?,1.78µM*,10µM*,2.69µM*,?
CCCOc1ccc(-c2nc(OC)c3ccccc3n2)cc1,15.3%,19.5%,3.4%,-10.3%,13.5µM*,4.8%
CCNC(=O)c1ccc2nc(CCc3ccccc3)oc2c1,nt,nt,nt,nt,-13.1%,nt
CCc1nnc(NC(=O)c2sc3nc4cc(C)ccc4cc3c2N)s1,6.5%,13.5%,16.6%,-8.6%,9.53µM*,-1.8%
O=C(COc1ccccc1Cl)OCc1cc(=O)n2nc(-c3cccs3)sc2n1,nt,nt,nt,nt,-1.5%,nt
Cc1ccc(NC(=O)c2cc3ccccc3o2)cc1Cl,-12.9%,3.98µM*,3.16µM*,nt,3.38µM*,?
CN1C(=O)/C(=C/c2cccc([N+](=O)[O-])c2)C(=O)N1c1ccccc1,19.5%,-2.3%,-2.0%,nt,15.1µM*,?
CCCOc1ccc(/C=N/NC(=O)c2nnn(-c3nonc3N)c2-c2cccs2)cc1OC,-2.2%,15.4%,-1.8%,nt,10.7µM*,-9.2%
CCN(CC)c1ccc(NC(=O)Nc2ccccc2)cc1,?,0.891µM*,3.16µM*,nt,0.953µM*,10.3µM*
C(=N\Nc1nc2ccccc2[nH]1)/c1c[nH]c2ccccc12,25.1µM*,?,?,?,7.57µM*,?
CC1(C)SC(=S)N(NC(=O)Nc2ccccc2)C1N(O)C(=O)Nc1ccccc1 (stereo not given),2.9%,0.4%,9.4%,0.0%,-0.1%,-0.9%
CC1CCCCN1S(=O)(=O)c1ccc(C(=O)Nc2sccc2C(N)=O)cc1 (stereo not given),27.3%,?,?,20µM*,21.3µM*,?
Nc1nc2c(c(=O)[nH]1)N(C=O)[C@H](CNc1ccc(C(=O)N[C@@H](CCC(=O)O)C(=O)O)cc1)CN2,nt,nt,nt,-5.1%[20.6 µM],nt,nt
CCOC(=O)c1ccc(NC(=O)CSc2nc(N3CCOCC3)nc(N3CCOCC3)n2)cc1,0.6%,-6.4%,3.5%,nt,3.7%,?
SMILES,p53 reactivator,NPC1 promoter act,Rab9 promoter act,SMN2 splice enh,FLuc modulator,ELG1 genotox
O=C(O)C[C@H](Nc1ccccc1)C(=O)O,nt,nt,nt,-6.9%[9.22 µM],nt,nt
Cc1ccc(NC(=O)c2ccccc2C(=O)O)cc1C,nt,nt,nt,-4.9%[9.22 µM],nt,nt
COc1ccc(C)cc1-n1nnnc1SCC1CCCO1 (stereo not given),-0.9%,1.0%,-5.7%,-7.0%,0.3%,1.2%
Cc1ccc(-n2ncc3c(NNC(=O)c4ccccc4C)ncnc32)cc1,nt,nt,nt,nt,-12.2%,nt
O=c1ccc2cc3ccoc3cc2o1,nt,-0.1%,2.6%,nt,-0.6%,5.8%
CN(C)C(=O)[C@H]1C[C@H]1[C@@H](O)[C@H](CO)NC(=O)[C@H](COCc1ccccc1)NC(=O)OC(C)(C)C,nt,0.4%,3.16µM*,nt,2.8%,-2.1%
N#CCCS(=O)(=O)c1ccccc1,nt,nt,nt,17.1%,nt,nt
Nc1nc(NC(=O)c2ccc(Cl)cc2)nn1-c1ccccc1,10.7%,7.6%,10.1%,16.6%,19µM*,-2.9%
Cc1cc(NCCN2CCOCC2)n2nc(C)c(-c3ccccc3)c2n1,4.1%,1.0%,-0.2%,9.6%,-8.0%,3.1%
COc1ccc(NC(=S)Nc2ncccc2C)cc1OC,9.6%,?,?,35.5µM*,?,?
Cc1c(-c2cccc(NC(=O)Nc3ccc(Cl)cc3)c2)nc2ncccn12,nt,nt,nt,nt,10.7µM*,nt
O=C1N=C(N2CCCCC2)S/C1=C\c1ccccc1F,15.7%,?,?,nt,?,?
Cc1ccc(-c2nnc(CCC(=O)NCC3C4CC5CC(C4)CC3C5)o2)s1 (stereo not given),7.7%,?,2.51µM*,nt,19µM*,?
O=C(CNC(=O)OCc1ccccc1)Nc1ccc(F)cc1,-9.4%,0.8%,0.9%,nt,-2.8%,-2.1%
CSc1nsc(/C=C/Nc2ccc(C(=O)O)cc2)c1C#N,-1.9%,-4.0%,14.3%,3.2%,12µM*,-7.1%
COc1ccc(C(=O)/C=C/c2ccccc2)c(O)c1,?,?,?,-19.4%,6.01µM*,-3.4%
COc1cccc([C@@H]2Oc3ccc(Br)cc3C[C@H]2OC(=O)Nc2ccc(OC(F)F)cc2)c1,nt,nt,nt,0.4%,nt,nt
Cn1c(COc2ccccc2)nc2ccccc21,?,3.98µM*,?,nt,15.1µM*,?
COc1cccc(-c2cc(C(=O)NCC3CCCO3)c3ccccc3n2)c1 (stereo not given),-10.1%,-1.9%,-1.8%,-5.8%,26.9µM*,-1.9%
COc1ccc(OC)c(CCNC(=O)C(C)n2c(C)c3cnn(-c4ccccc4)c(=O)c3c2C)c1 (stereo not given),nt,nt,nt,-21.4%,0.8%,nt
O=C(Nc1ccccc1)Nc1cccc(NC(=O)Nc2ccccc2)c1F,8.2%,26.6%,24.9%,nt,?,10.2%
COCCn1c(C)cc(/C=N/NC(=O)c2cc3ccccc3cc2O)c1C,23.2%,-2.9%,15.7%,nt,15.1µM*,1.2%
CC1Cc2cc(S(=O)(=O)NCCc3ccc(Cl)cc3)ccc2N1C(=O)C1CCC1 (stereo not given),nt,nt,nt,nt,-9.4%,nt
